Screening data: PubChem BioAssay, National Center for Advancing Translational Sciences (NCATS)
Most compounds without a hit are left out; they make up all but 0.8% or so of the library.
TRPML1 agonist – activates the human TRPML1 channel. TRPML1-expressing cells, Ca2+ dye fluorescence, FDSS. activation, % (test concentration not listed). actives 0.12% (n = 410,000); in the data active = activation above about 50%; also: 0% is about no effect
Target sequence (Q9GZU1 whole entry, looked up): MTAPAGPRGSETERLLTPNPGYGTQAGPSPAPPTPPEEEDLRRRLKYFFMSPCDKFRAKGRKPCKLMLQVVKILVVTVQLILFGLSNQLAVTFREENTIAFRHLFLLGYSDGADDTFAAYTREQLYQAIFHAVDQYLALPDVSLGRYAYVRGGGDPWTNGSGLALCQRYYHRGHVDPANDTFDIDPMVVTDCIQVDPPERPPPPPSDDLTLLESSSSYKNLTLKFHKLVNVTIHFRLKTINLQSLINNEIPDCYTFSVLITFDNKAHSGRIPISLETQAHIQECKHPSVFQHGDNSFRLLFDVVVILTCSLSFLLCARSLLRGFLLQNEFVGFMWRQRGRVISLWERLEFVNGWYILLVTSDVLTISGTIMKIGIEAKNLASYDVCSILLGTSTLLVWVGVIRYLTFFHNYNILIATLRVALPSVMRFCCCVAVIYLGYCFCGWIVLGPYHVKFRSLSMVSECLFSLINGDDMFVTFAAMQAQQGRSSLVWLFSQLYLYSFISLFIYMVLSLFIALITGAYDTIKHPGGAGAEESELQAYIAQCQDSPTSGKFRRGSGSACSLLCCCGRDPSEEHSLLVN
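Calcium fluorescence on an FDSS kinetic reader gave the read-out. Tet-induced TRPML1-DL cells were plated overnight, dye-loaded (Ca8 with quencher, 45-90 min, room temperature, dark), then read 110 s after compound addition, and again 110 s after 4uM final 54-4 (EC80).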
TRHR agonist-1 – agonists of human TRH receptor; TRHR cells, calcium flux fluo-8, FDSS agonist mode; activation, % at 2 µM; actives 0.18% (n = 360,000); in the data active = activation above about 30%; also: 0% is about no effect
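Fluo-8-loaded TRHR cells; 10 s baseline, compound added, kinetic Ca2+ fluorescence read 1/s, agonist mode.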
TRHR enhancer-1 – allosteric enhancers of human TRH receptor. P34981. TRHR cells, fluo-8 calcium fluorescence, EC20 TRH enhancement. enhancement, % at 2 µM. actives 0.66% (n = 360,000). AID 493056; in the data active = enhancement above about 30%; also: 0% is about no effect
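Enhancer read-out: after compound pinning and an initial kinetic agonist-mode read, an EC20 of TRH (10 nM final) was injected and fluo-8 calcium signal (Ex 480/Em 530) followed at 1 s/cycle for 100 cycles in TRHR-expressing cells.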
TRPML1 blocker – blocks the human TRPML1 channel; actives 0.02% (n = 390,000); TRPML1-inducible cells, Ca2+ dye fluorescence, FDSS; hits give low values; inhibition of EC80 agonist-evoked calcium signal; activity change, negative = inhibition, % (test concentration not listed); AID 624415; in the data active = activity change below about -50%;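 also: stimulus is agonist 54-4 at its EC80 concentration; % is scaled to controls: 0 for no effect and ±100 for the full control effect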
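Tet-induced TRPML1-DL cells loaded with Ca8 no-wash calcium dye were read kinetically on FDSS. Compound addition was followed by EC80 agonist 54-4 (4 uM final); inhibition was read over 110 s.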
GRP78 ERSR act – inducers of ER stress response in human glioma cells | U87-MG GRP78 promoter luciferase reporter, 16 h | Potency, µM, for the others: at the highest dose activation, usual class: activators | actives 0.02% (n = 420,000); also: potency is read from the fitted curve at half-maximal effect; series mostly up to about 76 µM; % of control where 0% means no effect; nearly all actives have a fitted effect of over 35% in size
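Stably transfected U87-MG glioma cells carrying a GRP78-based luciferase sensor; 16 h compound incubation. Luminescence end-point read 10 min after Bright-Glo addition at room temperature.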
TRHR enhancer-2 – confirmation of human TRH receptor allosteric enhancers; TRH receptor cell assay, enhancer confirmation qHTS; activity change, negative = inhibition, % at 46.1 µM; shares compounds with TRHR enhancer-1; AID 493076; 970 tested, under 10 active;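 also: compound effect scored on response to added TRH at EC20 of 10 nM; 0% is about no effect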
TRHR agonist-2 – confirmation of human TRH receptor agonists; shares compounds with TRHR enhancer-1; TRHR-expressing cells, agonist activation read-out; Potency, µM (highest dose often 46.1 µM), inactives show at the top dose activation, hits mostly activators; actives 8% (n = 970); also: potency is read from the fitted curve at half-maximal effect; 0% is about no effect; nearly all actives have a fitted effect of over 75% in size
Active calls of the source: *. Unless noted, calls follow the shape of the dose curve; as a rule, active = well fitted curve in the direction sought with a large enough effect; inconclusive = small, poorly fitted or top-dose-only effect, or another doubt; inactive = no such curve, though single readings can be large; an effect the other way counts as inactive or inconclusive.

For COc1ccccc1-n1cc(CN2CCOc3ccc(CN4C[C@@H](C)O[C@@H](C)C4)cc3C2)cn1 the results were GRP78 ERSR act -3.6%.
`C=CCn1c(C)cc(-c2csc(NC(=O)C3=COCCO3)n2)c1C` gave TRPML1 agonist -0.8, TRHR agonist-1 0.3, TRHR enhancer-1 58.5*, TRPML1 blocker 2.6, GRP78 ERSR act -0.6%, TRHR enhancer-2 -8.8 and TRHR agonist-2 -0.5%.
For COc1ccc(C)cc1S(=O)(=O)N1CCC2(CC1)OCCN2S(=O)(=O)c1cccs1 the results were TRPML1 agonist 1.5, TRHR agonist-1 0.4, TRHR enhancer-1 66.3*, TRPML1 blocker 40.4, GRP78 ERSR act -2.7%, TRHR enhancer-2 inconclusive and TRHR agonist-2 2.2%.
For COc1ccc(C2C(C(=O)c3cccs3)=C(O)C(=O)N2c2cccc(C)n2)cc1 (configuration not stated) the results were TRPML1 agonist 1.9, TRHR agonist-1 -1.0, TRHR enhancer-1 2.5, TRPML1 blocker 30.3 and GRP78 ERSR act -5.5%.
`COCc1c(C(=O)NCC2CCCN(C)C2)cnn1-c1ncc2c(n1)-c1ccccc1CCC2` (configuration not stated) gave GRP78 ERSR act -4.1%.
O=C(COc1ccc(Br)cc1)OCCN1CCCCC1 was read as TRPML1 agonist -0.1, TRHR agonist-1 30.0*, TRHR enhancer-1 0.4, TRPML1 blocker 36.2, GRP78 ERSR act -3.2%, TRHR enhancer-2 -5.6 and TRHR agonist-2 0.9%.
Screening CCN1CCN(C(=O)c2sc3ncnc(NCC4CCCO4)c3c2C)CC1 (configuration not stated) returned GRP78 ERSR act -3.6%.
Screening Cc1ccc(NC(=O)COC(=O)C2CSC3(C)CCC(=O)N23)cc1S(=O)(=O)N1CCOCC1 (configuration not stated) returned TRPML1 agonist 0.4, TRHR agonist-1 1.6, TRHR enhancer-1 42.0*, TRPML1 blocker 9.8, GRP78 ERSR act -1.5%, TRHR enhancer-2 -2.9 and TRHR agonist-2 -0.7%.
O=C(N/N=C/c1c(O)ccc2ccccc12)c1ccc(CO)nc1 was read as TRPML1 agonist 1.6, TRHR agonist-1 32.5*, TRHR enhancer-1 1.2, TRPML1 blocker 13.6, GRP78 ERSR act -3.8%, TRHR enhancer-2 4.0 and TRHR agonist-2 inconclusive.
CCc1ccc(CN(C)Cc2nc(-c3cccc(Cl)c3)no2)nc1 was read as TRPML1 agonist 1.2, TRHR agonist-1 -0.4, TRHR enhancer-1 47.7*, TRPML1 blocker -7.4, GRP78 ERSR act -6.0%, TRHR enhancer-2 -11.0 and TRHR agonist-2 8.6%.
CCCC(=O)NC(C)c1nc2ccccc2n1CC (configuration not stated) was read as TRPML1 agonist 0.5, TRHR agonist-1 0.0, TRHR enhancer-1 44.8*, TRPML1 blocker -4.2, GRP78 ERSR act -2.6%, TRHR enhancer-2 -6.2 and TRHR agonist-2 0.4%.
`CN(C)c1ccc(/C=C/c2nc3ccccc3c(=O)[nH]2)cc1` gave TRPML1 agonist -0.1, TRHR agonist-1 59.0*, TRHR enhancer-1 -1.5, TRPML1 blocker -10.8, GRP78 ERSR act -5.8%, TRHR enhancer-2 inconclusive and TRHR agonist-2 20.6µM*.
For CCn1c(=S)sc2c(=O)n(-c3ccccc3)c(=S)[nH]c21 the results were TRPML1 agonist -0.6, TRHR agonist-1 0.5, TRHR enhancer-1 0.9, TRPML1 blocker -13.4 and GRP78 ERSR act -2.2%.
Screening COc1ccc(C(=O)N2CCN(Cc3ccccc3C(F)(F)F)CC2)cc1 returned TRPML1 agonist -0.8, TRHR agonist-1 31.9*, TRHR enhancer-1 -7.6, TRPML1 blocker 1.7, GRP78 ERSR act -2.6%, TRHR enhancer-2 -3.4 and TRHR agonist-2 0.7%.
Screening O=C(O)C1=C[C@@H](c2csc3ccccc23)C[C@@H](OCCCCO)O1 returned TRPML1 agonist -0.6, TRHR agonist-1 -0.1, TRHR enhancer-1 49.0*, TRPML1 blocker -5.1, GRP78 ERSR act -4.5%, TRHR enhancer-2 0.0 and TRHR agonist-2 3.1%.
For COc1ccccc1NC(=O)C1(C)Cc2ccccc2C(=O)O1 (configuration not stated) the results were TRPML1 agonist 0.6, TRHR agonist-1 0.0, TRHR enhancer-1 7.2, TRPML1 blocker 18.1 and GRP78 ERSR act 5.5%.
For Nn1c(SCc2cccc3ccccc23)nnc1-c1ccco1 the results were TRPML1 agonist -0.7, TRHR agonist-1 -0.5, TRHR enhancer-1 50.0*, TRPML1 blocker 16.5, GRP78 ERSR act -0.4%, TRHR enhancer-2 -1.2 and TRHR agonist-2 5.3%.
Screening N#C/C(=C\c1ccc(O)cc1)c1nc2ccccc2o1 returned TRPML1 agonist 9.3, TRHR agonist-1 5.6, TRHR enhancer-1 -3.3, TRPML1 blocker -20.4 and GRP78 ERSR act -0.1%.
`O=C(c1cccnc1)C1CCCN(Cc2ccc3c(c2)CN(C(=O)c2cccc(Cl)c2)CCO3)C1` (configuration not stated) gave GRP78 ERSR act 0.1%.
Screening NC(=O)C1CCN(CC(=O)Nc2ccccc2Sc2ccccc2)CC1 returned TRPML1 agonist 0.2, TRHR agonist-1 0.1, TRHR enhancer-1 -2.5, TRPML1 blocker 8.5 and GRP78 ERSR act -5.5%.
Screening N#C/C(=C/c1ccc(F)cc1)c1nc(CCN2C(=O)c3ccccc3C2=O)cs1 returned TRPML1 agonist 0.0, TRHR agonist-1 28.1, TRHR enhancer-1 7.0, TRPML1 blocker -2.1, GRP78 ERSR act -1.9%, TRHR enhancer-2 -1.3 and TRHR agonist-2 2.6%.
`CC12CCC(C(=O)N(c3ccc(Cl)cc3)C1=O)C2(C)C` (configuration not stated) gave TRPML1 agonist -0.5, TRHR agonist-1 -0.4, TRHR enhancer-1 -2.5, TRPML1 blocker -1.8 and GRP78 ERSR act -3.6%.
CC1=NN(c2ccccc2)C(=O)/C1=C/c1cccs1 was read as TRPML1 agonist 0.1, TRHR agonist-1 28.4, TRHR enhancer-1 -9.6, TRPML1 blocker -11.1, GRP78 ERSR act -0.9%, TRHR enhancer-2 -13.3 and TRHR agonist-2 1.0%.
COc1ccc(-n2nc(C(=O)O)c3csc(N)c3c2=O)cc1 was read as TRHR agonist-1 -1.3 and TRHR enhancer-1 1.7.
